# Shown are actives, neighbours in structure and some others; about 3% of the full set was active somewhere.
# SKKanGAS inh – inhibitors of SKKanGAS S. pyogenes growth in kanamycin (SK-promoter or general growth effect); BacTiter-Glo, 6 h; 300,000 compounds, 1.3% hits; inhibition, % at 7.5 µM; AID 1662;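 active means mean replicate score, as percent of positive control median, at least 50; inconclusive means mean below 50 but one replicate at or above 50; inactive means mean and every replicate below 50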;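 further: strain carries kanamycin resistance gene driven by streptokinase promoter and grows in 40 µg/ml kanamycin; loss of luminescence reflects streptokinase promoter inhibition or plain growth inhibition; 0% = median of DMSO wells and 100% = positive control at its reference dose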
# CSC inhib – blocks cancer stem cells. cancer stem cell-like cells viability, luminescence. inhibition, % at 7.5 µM. 300,000 compounds, 1.1% hits. AID 2717; in the data active means inhibition above about 75%; inconclusive means no clear call, values can overlap the other calls; tested in HMLE shEcad cells
# IEC-6 cytotox – IEC-6 cytotoxicity, counter-screen for KLF5 inhibitors. luminescence viability. inhibition, % at 5 µM. 290,000 compounds, 0.78% hits. AID 1825; in the data active means inhibition above about 22%;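 further: 0% = plate median of test compound wells and 100% = cytotoxic reference compound wells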
# KLF5 inhibitor – kruppel-like factor 5 inhibition. 290,000 compounds, 0.23% hits. inhibition, % at 5 µM. DLD-1 KLF5 promoter-luciferase reporter, luminescence;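 active means inhibition above a per-plate limit of that plate's mean compound inhibition plus 3 SD, cut at about 60% in these data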;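 further: 0% = DMSO wells and 100% = LY294002 at 200 µM; higher means less KLF5 promoter-driven luciferase light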
# aSyn 5UTR inh – MLPCN primary screen, SNCA 5' untranslated region. alpha-synuclein 5'UTR reporter, inhibitor activity. inhibition, % (tested at 7.5 µM). 300,000 compounds, 0.82% hits. AID 1813; in the data active means inhibition above about 60%; inconclusive means no clear call, values can overlap the other calls;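 further: H4 neuroglioblastoma cells stably carrying SNCA 5'UTR luciferase fusion; 0% = DMSO wells and 100% = positive control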
# * hit, by the source's call; ? = inconclusive; / = no result shown.
SMILES,SKKanGAS inh,CSC inhib,IEC-6 cytotox,KLF5 inhibitor,aSyn 5UTR inh
Cc1cc(C)cc(NC(=S)Nc2ccc(Cl)c(Cl)c2)c1,70*,41,1,-15,-24
O=C(NC(NC(=S)Nc1ccccc1)C(Cl)(Cl)Cl)c1cccc(Cl)c1 (centres undefined),25,89*,3,-18,-5
COc1ccc(C(C)(C)NC(=O)C2CCC(=O)N(CCCN3CCCC3=O)C2)cc1 (centres undefined),-2,-6,-2,-11,-9
O=c1nc(NCc2ccco2)sc2ncccc12,-3,6,-2,-1,10
C[C@@]12C(=O)OC(=O)[C@]1(C)C1CCC2O1,/,109*,/,/,/
CCc1c(C2(O)CCCCC2)[nH]c2c(C(=O)OC)cc(Cl)cc12,100*,105*,-3,-14,11
Cc1ccc(Nc2nc(N)nc(CN3CCN(c4ccccc4)CC3)n2)cc1Cl,87*,-20,8,0,34
CC1=CC(=C2C(=O)c3ccccc3C2=O)C=C(C)O1,-10,18,-1,-40,-129
O=C(/C=C/c1cccs1)Nc1cccc(NC(=O)/C=C/c2cccs2)n1,40,6,9,-109,-181
CC(C)(C)c1ccc(C(=O)N/N=C/c2ccccn2)cc1,63*,26,11,-17,-50
N#Cc1cccc(NC(=O)CSc2nnc(C3CC3)n2C2CC2)c1,/,-9,/,/,/
COc1ccc(-c2c/c(=N\c3nc(-c4ccccc4)c(C)s3)c3ccccc3o2)cc1O,59*,80*,-5,4,75*
Cn1c(-c2sc3ccccc3c2Cl)n[nH]c1=S,5,-11,4,-1,-5
Oc1ccc(-c2nc3ccc4ccccc4c3c3c2CCC3)cc1O,13,109*,1,-33,-151
COc1ccc(-c2oc3ccccc3c2C#Cc2cncn2C)cc1,/,103*,/,/,/
COc1ccc(OC(=O)N2CCOCC2)cc1,0,-15,0,-39,-15
CCCCCN=C(N)N/N=C/c1c[nH]c2ccc(OC)cc12,3,119*,/,/,108*
Cc1nn(Cc2ccc(Cl)cc2Cl)c(C)c1NC(=O)c1sc2ccccc2c1Cl,11,7,1,-16,8
Cc1ccc(C)c(S(=O)(=O)N2CCN(Cc3ccc(O)c4ncccc34)CC2)c1,?,5,-1,26,74*
Cc1ccc(CNC(=O)CCC2CCCN(Cc3c(C)nn(C(C)C)c3C)C2)o1 (centres undefined),5,-7,-1,7,3
Cn1c(NCc2ccccc2)nc2c1c(=O)n(Cc1ccc(Br)cc1)c(=O)n2C,47,2,-5,-27,52
Cc1cc(C)c2sc(N(CCCN(C)C)C(=O)c3ccc(S(=O)(=O)N4CCCc5ccccc54)cc3)nc2c1,26,101*,/,/,-1
COc1cccc(-c2sc3ccc(OC)cc3c2C#CCCO)c1,/,116*,/,/,/
Cc1nn(Cc2ccccc2Cl)c2sc(C(=O)Nc3nccs3)cc12,16,7,-4,-24,6
C/C(=N\Nc1nc2ccccc2[nH]1)c1ccc2c(c1)OCCO2,17,6,5,3,-88
SMILES,SKKanGAS inh,CSC inhib,IEC-6 cytotox,KLF5 inhibitor,aSyn 5UTR inh
COc1ccc(C(=O)c2coc(-c3ccccc3C(=O)O)c2C(=O)O)cc1,-2,-5,0,-26,-30
CCC(=O)NC1=C(Cl)C(=O)C(NC(=O)CC)=C(Cl)C1=O,/,/,73*,1,/
O=C(Nc1nc2cc3c(cc2s1)OCO3)c1ccco1,11,/,-2,-28,80*
Cc1ccc(-c2nnc(SCC(=O)Nc3cccc(C(=O)N4CCOCC4)c3)n2C)cc1,-4,2,-1,3,-13
CC(C)NC(=O)c1cc(-c2cccs2)nc2ccccc12,-3,-7,-5,-37,1
O=C(c1ccccc1)N1N=C(c2ccccc2)CC1(O)C(F)(F)F (centres undefined),-3,-14,5,-21,1
CCOc1ccc(NC(=O)c2ccc(NS(=O)(=O)c3cccs3)cc2)cc1,11,11,-2,-20,-29
O=C(Nc1nnc(C2=COCCO2)o1)c1ccc(Cc2ccccc2)cc1,93*,24,-4,-39,-3

# Compound activity as filed in PubChem BioAssay.
